Results from patent US20030175730, “Multivalent RNA aptamers and their expression in multicellular organisms” (published 2003).

biological target: B52 (SRp55) full length (Drosophila melanogaster, UniProt P26686 P26686:1-350); experiment: EMSA; almost a factor of three; conditions: tags: baculovirus/Sf9 expressed, SR protein purification; label: 32P-UTP; ssRNA
Experimental: All binding assays were performed in 20 μl volume in 1× binding buffer described above. A typical binding assay using labeled RNA contains about 20 finole of ³²P-labeled RNA probe and differing amounts (1-10 pmole) of B52 protein. A typical binding assay using the truncated versions of B52 contains 1 μl of the ³⁵S-labeled translation reaction mixture with 2 pmoles of unlabeled RNA transcript (the final concentration of RNAs in this reaction was 100 nM and concentration of the labeled B52 proteins was much lower). The reactions were allowed to equilibrate for 15-20 minutes at ambient temperature before being subjected to filter binding, gel shift, or UV crosslinking.
To determine the sequence/structure requirements for binding by B52, deletion and substitution mutations, and antisense constructs of BBS were designed in light of the shared sequence motif and predicted secondary structures (FIG. 4). These short RNA transcripts were produced by in vitro transcription of synthetic templates, and their affinity to B52 was assayed by band shift.

Sequence of B52 (SRp55) full length (P26686 other isoform, or with tags, fused parts or gaps): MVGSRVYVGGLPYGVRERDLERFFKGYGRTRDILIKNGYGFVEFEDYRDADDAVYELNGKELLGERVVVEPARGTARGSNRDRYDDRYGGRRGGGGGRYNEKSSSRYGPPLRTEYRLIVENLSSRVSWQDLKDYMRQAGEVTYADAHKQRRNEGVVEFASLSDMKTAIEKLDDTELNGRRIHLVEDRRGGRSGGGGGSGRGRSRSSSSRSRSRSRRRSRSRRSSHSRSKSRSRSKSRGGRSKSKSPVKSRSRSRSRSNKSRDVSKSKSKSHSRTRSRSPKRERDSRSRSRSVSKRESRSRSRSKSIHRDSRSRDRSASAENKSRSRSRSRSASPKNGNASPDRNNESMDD

| Sequence | binding signal |
| --- | --- |
| GGACGAUCAACCAGGCGACAGU | ~3 fold lower affinity than BBS-II |
